These results are taken from PubChem BioAssay (NCATS).

Inconclusive results are not listed. Values without a mark were called inactive. Active and inactive are the calls of the source. The call rests on the fitted dose curve; in most records, active means well fitted curve in the direction sought with a large enough effect; inconclusive means small, poorly fitted or top-dose-only effect, or another doubt; inactive means no such curve, though single readings can be large; an effect the other way counts as inactive or inconclusive.

Chain of Rap guanine nucleotide exchange factor 3 (Homo sapiens) (O95398 whole entry, looked up): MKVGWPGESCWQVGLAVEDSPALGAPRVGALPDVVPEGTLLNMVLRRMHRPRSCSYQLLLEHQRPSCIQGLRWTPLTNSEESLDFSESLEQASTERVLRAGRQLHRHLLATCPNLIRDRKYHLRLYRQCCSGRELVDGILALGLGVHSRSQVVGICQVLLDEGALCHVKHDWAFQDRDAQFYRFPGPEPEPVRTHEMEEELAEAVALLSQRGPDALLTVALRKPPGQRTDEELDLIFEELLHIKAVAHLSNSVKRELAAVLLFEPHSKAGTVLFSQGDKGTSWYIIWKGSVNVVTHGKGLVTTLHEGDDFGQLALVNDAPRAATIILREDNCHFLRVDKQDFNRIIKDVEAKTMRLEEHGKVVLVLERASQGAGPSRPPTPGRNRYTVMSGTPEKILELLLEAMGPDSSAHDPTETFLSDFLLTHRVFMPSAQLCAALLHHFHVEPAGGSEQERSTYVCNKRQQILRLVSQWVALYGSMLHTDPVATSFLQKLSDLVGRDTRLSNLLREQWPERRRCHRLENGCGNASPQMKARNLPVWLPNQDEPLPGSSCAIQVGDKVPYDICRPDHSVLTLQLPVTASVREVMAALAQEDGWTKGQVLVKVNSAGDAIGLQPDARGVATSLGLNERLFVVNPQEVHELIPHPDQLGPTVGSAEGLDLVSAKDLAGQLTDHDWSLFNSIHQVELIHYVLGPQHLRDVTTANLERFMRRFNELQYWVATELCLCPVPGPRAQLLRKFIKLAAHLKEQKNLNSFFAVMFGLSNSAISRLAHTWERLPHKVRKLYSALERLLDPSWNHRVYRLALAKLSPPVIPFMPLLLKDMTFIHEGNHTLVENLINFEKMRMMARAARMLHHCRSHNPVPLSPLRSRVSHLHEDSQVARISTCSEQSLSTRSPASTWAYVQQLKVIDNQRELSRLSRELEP

The target of the first assay is Rap guanine nucleotide exchange factor 3 (Homo sapiens) (UniProt O95398). Kind of assay: Counterscreen qHTS for antagonist of cAMP-regulated guanine nucleotide exchange factor 3 (EPAC1) (AID 1645888).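 Further: fluorescence loss as bound BODIPY-GDP is released from Rap1B; % of control where 0% means no effect.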 The conditions noted are these: Rap1B-BODIPY-GDP nucleotide exchange, fluorescence; series mostly up to 154 µM. In a few lines:
(§1)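 Rap1B–BODIPY-GDP (250 nM) with 50 uM GDP; compounds pin-transferred to 9.74 nM–152 uM final (activator) or from 7.32 nM upwards (inhibitor). Fluorescence Ex/Em 480/540 nm read at 5 and 30 min, then after adding cAMP or buffer, at room temperature.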
For orientation: A counterscreen serves to expose hits that act by an unwanted route or on another target.
`CN(C)c1ccc(C2C=C(c3ccc(Cl)cc3OC(F)F)Nc3ncnn32)cc1` (centres undefined): the activity change, negative = inhibition was -14.7% [at 30.8 µM].

In the case of `O=C1/C(=C/C=C/c2ccccc2)Oc2c1ccc(O)c2CN1CCN(CCO)CC1`, the activity change, negative = inhibition was 31.1% [at 30.8 µM].

For `O=S(=O)(NCC(c1ccco1)N1CCc2ccccc21)c1ccccc1` (centres undefined), the activity change, negative = inhibition was -0.643% [at 30.8 µM].

On to `Cc1cccc(C(C)C)c1-n1nnnc1-c1ccccc1`, for which the activity change, negative = inhibition is -11.8% [at 30.8 µM].

Take `O=C(N/N=C/c1cc(Cl)cc([N+](=O)[O-])c1O)NC12CC3CC(CC(C3)C1)C2`: the Potency result is “inactive”.

For `O=C(c1cccs1)N(Cc1cccnc1)c1nc2c(Cl)cccc2s1`, the Potency result is “inactive”.

Turning to `CCOC(=O)C1CCCN(c2c(C(=O)c3ccccc3)cnc3ccc(OC)cc23)C1` (centres undefined), the activity change, negative = inhibition is 19.5% [at 30.8 µM].

On to `CC(NC(=O)/C(C#N)=C/c1ccc(N2CCOCC2)cc1)c1ccccc1` (centres undefined), for which the Potency result was “inactive”.

As to `CC(/C=C/c1ccc(N(C)C)cc1)=N\N=C1\NC(=O)CC(C(=O)Nc2ccccc2)S1` (centres undefined), the activity change, negative = inhibition was -3.02% [at 30.8 µM].

As to `COc1ccc(-c2ncccc2OC(=O)C23CC4CC(CC(C4)C2)C3)cc1OC`, the activity change, negative = inhibition is -6.96% [at 30.8 µM].

Turning to `Cc1ccc2cccc(OC(=O)c3c(F)cccc3Cl)c2n1`, the Potency result was “inactive”.

Regarding `CN(C)c1ccc(/C=C(\C#N)C(=O)c2ccccc2)cc1`, the activity change, negative = inhibition is 15.5% [at 30.8 µM].

As to `Cc1cccc(NCc2cccc3ccccc23)n1`, the activity change, negative = inhibition was -11.4% [at 30.8 µM].

In the case of `COc1ccccc1C(=O)NNC(=O)CCCN1C(=O)/C(=C/c2cccs2)SC1=S`, the activity change, negative = inhibition was 10.7% [at 30.8 µM].

With `O=c1[nH]c2ccccc2nc1/C=C(\O)c1cccs1`, the activity change, negative = inhibition was -7.08% [at 30.8 µM].

As to `CC1CCN(c2ccc3c(c2)S(=O)(=O)c2cccc(C(=O)NCc4cccc(F)c4)c2C3=O)CC1`, the Potency result was “inactive”.

For `COc1cccc(-n2c(SCC(=O)Nc3ccc(F)cc3F)nc3c([nH]c4ccccc43)c2=O)c1`, the Potency result was “inactive”.

Consider `O=C1c2cccc3c(N4CCCCC4)ccc(c23)C(=O)N1c1ccccc1O`, for which the activity change, negative = inhibition is -4.8% [at 30.8 µM].

Turning to `COc1ccc(OC)c(NC(=S)N2c3ccccc3CC2C)c1` (centres undefined), the activity change, negative = inhibition is -17.1% [at 30.8 µM].

A further assay has the same target. The assay can be described thus: Counterscreen qHTS for agonist of cAMP-regulated guanine nucleotide exchange factor 3 (EPAC1) (AID 1645889). Further: nearly all actives have a fitted effect of over 40% in size. Further: potency means the concentration at half of the fitted maximal effect. On activation: % of control where 0% means no effect. The conditions noted are these: EPAC1 Rap1B-BODIPY-GDP exchange, fluorescence; series mostly up to 154 µM. The essentials: as §1
Turning to `COC(=O)c1ccc2nc(-c3ccc(F)cc3)c(Cc3ccccc3)n2c1`, the activation is 19.8% [at 30.8 µM].

On to `Cc1cc2nc3c(=O)n(C)c(=O)n(C)c3nc2cc1N=CN(C)C`, for which the Potency is 44.7 µM (active).

As for `Cc1ccc(S(=O)(=O)N2[C@@H](c3ccc(C(C)(C)C)cc3)C(C(=O)O)=CC[C@H]2c2ccc(Cl)cc2)cc1`, the Potency result was “inactive”.

Regarding `COc1ccc(N2C(=O)CSC2c2ccccc2F)c(OC)c1` (centres undefined), the Potency entry is “inactive”.

As for `CCOC(=O)C1Oc2ccccc2C(c2ccc(C)cc2)=C1C(=O)OC` (centres undefined), the Potency result was “inactive”.

For the molecule `Cc1ccc(S(=O)(=O)N2[C@@H](c3ccc(C(C)(C)C)cc3)C(C(=O)O)=CC[C@H]2c2cccc(Cl)c2)cc1`, the Potency entry is “inactive”.

`COc1ccc(N2C(=O)[C@H]3CCC=C[C@H]3[C@@H]2c2ccccc2Br)cc1`: the Potency entry is “inactive”.

As to `O=C(O)c1cc(Nc2cc(Cl)c3nonc3c2[N+](=O)[O-])ccc1O`, the Potency result was “inactive”.

Take `Fc1cc(F)cc(-c2c(-c3ccccc3)ncc3ccc(F)cc23)c1`: the Potency result is “inactive”.

On to `O=C1OC(c2ccccc2)(c2cc(Br)c(O)c(Br)c2)c2ccccc21` (centres undefined), for which the Potency entry is “inactive”.
